This is part of a sample that, as a whole, favours compounds with a hit. Of some 83,000 tested, about 20% had one in any assay.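 For each line, cells grew in 96-well plates with the test compound present at a single concentration for 48 hours.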 Unmarked numbers belong to inactive results. Active and inactive are the calls of the source. How the source made its calls: active means growth percent below 10; inactive means the rest.

From PubChem BioAssay (NCI) come the findings set out here.

Common to all, as to experiment: NCI-60 one-dose screen, 48 h (100 = growth as untreated, 0 = no growth, -100 = all killed)
The subject of test [1] is SK-MEL-2 melanoma. The note with it: 10 µM unless noted.
Test [2] concerns EKVX NSCLC. The note with it: 10 µM unless noted.
Test [3] relates to SN12C renal. The note with it: 10 µM unless noted.
The subject of test [4] is UO-31 renal. The following applies: 10 µM unless noted.
For test [5], the system named is TK-10 renal. The note with it: 10 µM unless noted.
Test [6] concerns A498 renal. The note with it: 10 µM unless noted.
For test [7], the system named is CCRF-CEM leukemia. The note with it: 10 µM unless noted.
Test [8] deals with MOLT-4 leukemia. The following applies: 10 µM unless noted.
The test system of test [9] is SR leukemia. The note with it: 10 µM unless noted.
For test [10], the system named is RPMI-8226 leukemia. The following applies: 10 µM unless noted.
The subject of test [11] is OVCAR-8 ovarian. The note with it: 10 µM unless noted.
Test [12] concerns OVCAR-5 ovarian. The note with it: 10 µM unless noted.
The subject of test [13] is OVCAR-4 ovarian. The following applies: 10 µM unless noted.
Test [14] relates to SK-OV-3 ovarian. The note with it: 10 µM unless noted.
Test [15] concerns IGROV1 ovarian. The note with it: 10 µM unless noted.
Test [16] deals with OVCAR-3 ovarian. The note with it: 10 µM unless noted.
In test [17] the test system is HS 578T breast. The following applies: 10 µM unless noted.
Test [18] has as its system NCI/ADR-RES ovarian. The following applies: 10 µM unless noted.
Test [19] relates to CAKI-1 renal. The following applies: 10 µM.

Consider `CC(=O)n1cc(/C=C2\N=C(c3ccc(Cl)cc3)N(c3ccc(S(=O)(=O)Nc4nccs4)cc3)C2=O)c2ccccc21`, for which the growth was 89.2% in [1]; 85.7% in [2]; 74.3% in [3]; 70.4% in [4]; 117% in test [5]; 74.9% in [6]. The growth is 47.8% in test [7]; 51.1% in test [8]; 61.3% in test [9]; 62% in test [10]; 66.1% in [11]; 105% in [12]. For the same compound, the growth in [13] is 73.3%; in [14] it was 110%; in [15] it was 91.4%; in [16] it was 76.9%; in test [17], 72.4%; in [18] it was 106%.

On to `CCc1c(C)c2cc3nc(NCc4ccccc4)oc3c(C)c2oc1=O`, for which the growth in [1] was 83.6%; in test [2], 77.1%; in test [3], 73.5%; in test [4] it was 80.1%; in [5], 77.6%; in test [6] it was 49.2%. The growth in test [7] was 79.6%; in [8] it was 71.9%; in [9], 73.5%; in [10] it was 71.6%; in [11], 62.5%; in test [12], 89.7%. Besides, the growth in test [13] is 33.9%; in test [14], 39.5%; in test [15], 76.2%; in test [16] it was 87%; in test [17], 67.1%.

With `COc1ccc2c(c1)OC(N)=C(C#N)C2c1ccc(F)cc1` (stereo not drawn), the growth was 18.5% in [1]; 44.8% in [2]; 43.8% in [3]; 41.8% in test [4]; 69.5% in [5]; -3.77% (active) in [6]. The growth is 12.6% in test [7]; 28.3% in test [8]; 18.1% in test [9]; 6.87% (active) in test [10]; 34.4% in test [11]; 56.4% in test [12]. In addition, the growth in [13] is 69%; in [14], 16.6%; in test [15], 53.1%; in [16], 16.9%; in [17], 18.8%; in [18], 26%.

For the compound `CC(CN(C)C)CN1c2ccccc2CCc2ccccc21` (stereo not drawn), the growth is 88.8% in test [1]; 80.6% in test [2]; 73.7% in [3]; 38.9% in test [4]; 87.2% in test [5]; 70.6% in [19]. In addition, the growth in test [6] is 104%; in test [7] it was 87.1%; in [8], 81.2%; in test [9], 91.4%; in test [10] it was 90.4%; in [11] it was 106%. The growth in test [13] is 78.7%; in test [14], 95%; in test [15] it was 62%; in [17] it was 86.4%; in test [18] it was 76.4%.

As for `CCn1c(C)nc([N+](=O)[O-])c1Sc1nc(N)nc2nc[nH]c12`, the growth is 40.5% in test [1]; 38.9% in test [2]; 33% in test [3]; 37.5% in test [4]; 34.5% in [5]; 57% in [6]. For the same compound, the growth in [7] is 11.8%; in test [8] it was 14.3%; in [9] it was 16.6%; in test [10] it was 3.41% (active); in test [11], 24.1%; in [12] it was 31.7%. Also, the growth is 47.4% in test [13]; 5.32% (active) in test [14]; 77.5% in [15]; 24.5% in test [16]; 50.4% in [17].

With `COc1ccc2c(-c3ccc(F)cc3)c(C#N)c(=NC(C)=O)oc2c1`, the growth in test [1] is 26.5%; in test [2] it was 62.8%; in test [3], 56.9%; in test [4] it was 50.4%; in test [5], 78.1%; in test [6] it was 18.1%. In addition, the growth was 13.1% in [7]; 29.6% in [8]; 13.7% in test [9]; 12.3% in test [10]; 50.2% in test [11]; 103% in test [12]. The growth is 92.5% in test [13]; 44.6% in [14]; 54% in [15]; 18.2% in [16]; 42.9% in test [17]; 31.2% in [18].

In the case of `NC(CCCC(N)C(=O)c1ccccc1)C(=O)O` (stereo not drawn), the growth was 92.7% in test [1]; 101% in [2]; 104% in test [3]; 84.3% in [4]; 86.7% in test [5]; 103% in test [6]. Further, the growth was 111% in [7]; 94.5% in [8]; 124% in [9]; 115% in [10]; 86.2% in test [11]; 103% in test [12]. In addition, the growth in [13] is 97.3%; in test [14] it was 93%; in test [15] it was 101%; in test [16], 110%; in [17], 108%.

Turning to `C[C@]12CC[C@@H]3c4ccc(O)c(N)c4CC[C@H]3[C@@H]1CC[C@@H]2O`, the growth was 102% in test [1]; 78.5% in [2]; 105% in [3]; 109% in [4]; 135% in [5]; 96% in [6]. Also, the growth in [7] was 75.9%; in test [8] it was 80.8%; in [9], 98.1%; in test [10], 85.5%; in test [11] it was 104%; in test [12], 117%. Further, the growth in test [13] was 110%; in test [14], 128%; in [15] it was 136%; in test [16] it was 100%; in test [17] it was 99.2%; in test [18], 105%.

For `COc1ccc(Cl)cc1NC(=O)c1cc2c([nH]1)-c1nc(N)sc1CCC2`, the growth is 98% in test [1]; 92.5% in [2]; 97.4% in test [3]; 79.4% in [4]; 97.8% in test [5]; 95.9% in test [6]. The growth in test [7] was 86.7%; in [8] it was 62%; in test [9] it was 79.4%; in [10] it was 108%; in test [11], 101%; in test [12], 103%. The growth is 111% in test [13]; 98.4% in test [14]; 106% in test [15]; 106% in [16]; 108% in test [17]; 92.7% in test [18].
